Hits are enriched below; roughly 0.45% of the tested compounds scored in any of these assays.
BioA inh = BioA (M. tuberculosis) enzyme inhibition; purified M. tuberculosis BioA enzyme, plate reader; inhibition, % at 9.99 µM; 360,000 tested, 0.096% active; AID 602481; in the data active means inhibition above about 40%
Yp Topo-I inh = Y. pestis Topo-I inhibition via cleavage products; 360,000 tested, 0.064% active; AID 504884; activity, % at 10 µM; Y. pestis Topo-I cleavage product accumulation, plate reader; in the data active means activity above about 50%, passing the limit was not always enough
FadD28 FP inh = blocks FadD28 binding to the bisubstrate probe | inhibition, % at 12.5 µM | fluorescence polarization | 360,000 tested, 0.22% active; in the data active means inhibition above about 8.5%, passing the limit was not always enough
TcdB GH inh = blocks C. difficile toxin B glycohydrolase activity; 350,000 tested, 0.24% active; TcdB glycohydrolase enzymatic assay, plate reader; inhibition, % at 9.99 µM; P18177; AID 652162; in the data active means inhibition above about 10%
Starred values were filed as active, the others as inactive; ? = inconclusive; . = no result shown; ! = not confirmed by another sample.

SMILES	BioA inh	Yp Topo-I inh	FadD28 FP inh	TcdB GH inh
COc1cccc(S(=O)(=O)N2C[C@H](O)COC[C@@H]3O[C@H](CC(=O)NCCCN4CCOCC4)CC[C@H]32)c1	-3	.	.	0
COc1ccc2nc3c(nc2c1)CCCC3	0	10	-2	1
O=C(C[C@@H]1C[C@@H]2c3cc(NC(=O)C4CCOCC4)ccc3O[C@@H]2[C@H](CO)O1)NCc1cc(F)ccc1F	0	.	.	-6
O=C(COc1ccc(/C=N/NC(=O)c2ccncc2)cc1)Nc1ccc([N+](=O)[O-])cc1	.	3	1	1
CCC(=O)Nc1ccc2c(c1)OC[C@@H](C)N(C(=O)NC(C)C)C[C@H](C)[C@@H](OC)CN(C)C2=O	-3	.	.	9
COc1ccc(C(=O)NCc2cccs2)cc1S(=O)(=O)N1CCOCC1	0	-4	1	-1
CCNC(=O)C[C@H]1CC[C@@H]2[C@@H](COc3ccc(NC(=O)c4ccc5c(c4)OCO5)cc3C(=O)N2C)O1	2	.	.	14*
Cc1cc(N/N=C/c2ccc(O)cc2O)nc(N2CCOCC2)n1	1	-12	3	15*
CCc1cccc2c(C(=O)CN3C(=O)NC4(CCCCC4)C3=O)c[nH]c12	0	-10	13*	0
COc1ccccc1-n1c(SCC(=O)O)nc2c(sc(=S)n2-c2ccc(Cl)c(C)c2)c1=O	1	0	-2	13*
CCn1c(N)c(C(=O)NCC2CCCO2)sc1=S (configuration not stated)	0	1	-2	.
Fc1ccc(-c2nc3ccc(Br)cn3c2Cc2ccccc2)cc1	-1	-3	-2	13*
COc1ccccc1Nc1nnc(SCc2cc(=O)n3ccsc3n2)s1	-1	9	1	15*
C[C@@H]1CN([C@H](C)CO)S(=O)(=O)c2ccc(-c3ccncc3)cc2O[C@H]1CN(C)Cc1ccc(Oc2ccccc2)cc1	-8	.	.	-12
O=C(O)c1ccc2c(c1)C1C=CCC1C(c1ccncc1)N2 (configuration not stated)	0	-1	0	1
O=C(NCc1ccco1)c1sc(=S)n2c1[nH]c(=O)c1ccccc12	2	-5	?	.
CC(=O)Oc1ccc(/C=N/NC(=O)CCSc2ccccc2)cc1	3	11	-5	11*
CN1C(=O)c2cc(NC(=O)c3cccc(F)c3)ccc2OC[C@H]2O[C@@H](CC(=O)NCC3CCCCC3)CC[C@@H]21	2	.	.	0
CC(CCC(=O)NN)C1CCC2C3CCC4CC(O)CCC4(C)C3CCC12C (configuration not stated)	.	-1	-5	1
Cc1cc2c(SCC(=O)Nc3cccc(O)c3)ncnc2s1	1	-5	19*	-1
O=C(NN1C(=O)/C(=C/c2ccc(O)c(O)c2)SC1=S)c1ccccc1	6	-18	43*	-11
COc1cc(/C=N/NC2=NCCCCC2)ccc1O	-1	-7	0	14*
COc1ccc(NS(=O)(=O)c2ccc3c(c2)[C@H]2C=CC[C@H]2[C@@H](c2ccc(C(=O)O)cc2)N3)cc1	2	-25	32*	1
COC(=O)c1ccccc1NC1=C/C(=N\S(=O)(=O)c2ccc(C(=O)O)cc2)c2ccccc2C1=O	2	-2	24*	.
O=c1oc(-c2ccc([N+](=O)[O-])cc2)nc2ccccc12	.	1	1	5
SMILES	BioA inh	Yp Topo-I inh	FadD28 FP inh	TcdB GH inh
Cc1cc(C(=O)Cn2nc(C(=O)O)c3ccccc3c2=O)c(C)n1-c1ccc(OC(F)F)cc1	.	68*	-3	1
COc1ccc(-c2ccc3c(c2)[C@@H]2[C@@H](CCN2C(=O)C2CC2)[C@@H](CO)N3C)cc1	0	.	.	0
C[C@@H]1CN([C@@H](C)CO)C(=O)Cc2cc(NC(=O)Cc3ccccc3)ccc2O[C@H]1CN(C)C(=O)Nc1ccc2c(c1)OCO2	0	.	.	0
C[C@H]1CN([C@@H](C)CO)C(=O)Cc2cc(NC(=O)C3CC3)ccc2O[C@@H]1CN(C)C(=O)Nc1ccc2c(c1)OCO2	0	.	.	-1
COc1cc(OC)c2c(O)c3c(c(-c4c5c(c(O)c6c(OC)cc(OC)cc46)CO[C@@H](C)[C@H]5O)c2c1)[C@H](O)[C@H](C)OC3	-4	-10	10*	.
O=C(C[C@H]1C=C[C@@H](NS(=O)(=O)c2ccccc2)[C@H](CO)O1)N1CCN(c2ccccc2)CC1	.	.	.	-1
CC(C)NC(=O)N(C)C[C@@H]1Oc2ccc(NS(=O)(=O)c3cn(C)cn3)cc2CC(=O)N([C@H](C)CO)C[C@@H]1C	-2	.	.	0
O=C(O)c1cc(N2N=C(C(F)(F)F)/C(=C/C=C/c3ccco3)C2=O)ccc1Cl	.	-42	77*	-2
O=C(O)C[C@@H]1C=C[C@H](NC(=O)Nc2cc(F)ccc2F)[C@@H](CO)O1	0	.	.	0
O=C(COC(=O)/C=C/c1cccs1)Nc1ccc(F)cc1	-3	2	0	0
CN1CCN(C(=O)C[C@H]2CC[C@@H]3[C@H](COC[C@H](O)CN3CC3CCOCC3)O2)CC1	-1	.	.	-1
CCOC(=O)c1ccc[n+](CC(=O)c2ccc(NC(=O)c3ccccc3)cc2)c1	-2	-2	-2	12*
COc1ccc(CSCC(=O)Nc2ccc(S(=O)(=O)N3CCCCCC3)cc2)cc1	.	33	12*	.
CCOC(=O)Cc1csc(SCC(=O)Nc2cc(Cl)ccc2Oc2ccccc2)n1	.	68*	-1	.
NNC(=S)Nc1cccc(-c2n[nH]c(=S)o2)c1	3	-3	9.5*	0
C[C@@H]1CN([C@@H](C)CO)S(=O)(=O)c2ccc(-c3ccncc3)cc2O[C@@H]1CN(C)Cc1ccc(Oc2ccccc2)cc1	-1	.	.	14*
Cc1ccc(Nc2nnc(SCc3cc(=O)n4ccsc4n3)s2)c(C)c1	1	-3	-1	.
CCNC(=O)C[C@H]1CC[C@H]2[C@H](COc3ccc(NC(=O)c4ccc5c(c4)OCO5)cc3C(=O)N2C)O1	1	.	.	0
CC12N=C3SCc4ccccc4CN3[C@H](c3ccccc3O1)[C@H]2CO	0	.	.	1
COc1ccc(C(=O)CNc2ccccc2Br)cc1	-2	1	-1	0
CO[C@@H]1CN(C)C(=O)c2ccc(NC(=O)C3CCC3)cc2OC[C@H](C)N(Cc2nccs2)C[C@@H]1C	1	.	.	0
O=C(O)c1cc(-c2ccc(/C=C3\NC(=O)N(c4ccc(Cl)cc4)C3=O)o2)ccc1Cl	.	5	10*	-1
CCc1cccc2c(C(=O)CN3C(=O)NC4(CCCCCC4)C3=O)c[nH]c12	-1	-17	53*	1
CCCC(=O)Nc1ccc2c(c1)C(=O)N(C)C[C@@H](OC)[C@@H](C)CN(Cc1nccs1)[C@H](C)CO2	-1	.	.	.
O=C(c1cc(COc2c(F)cccc2F)on1)N(Cc1ccccc1)CC1CC1	-1	64*	-6	0
COc1ccc(-c2nc(C#N)c(NCc3ccc(F)cc3)o2)cc1OC	3	0	11*	.
CCc1ccc(/C=C/C(=O)C2C(=O)c3ccccc3C2=O)cc1	.	0	13*	.
Cc1noc(C)c1NC(=O)N(C)C[C@@H]1Oc2c(NS(=O)(=O)c3ccc(F)cc3)cccc2C(=O)N([C@H](C)CO)C[C@H]1C	.	.	.	0

Screening data as filed in PubChem.
